Source: PubChem BioAssay
Only a selection was taken, and hits are over-represented in it overall.
Vaccinia Venus: vaccinia inhibition (Venus reporter). Vaccinia virus Venus reporter expression, fluorescence. AID 720580. Potency, µM (doses to about 36.5 µM), without a hit: top-dose activity change, negative = inhibition, hits mostly inhibitors. hit rate 0.46% among 330,000; calls by dose curve; tested in A549 cells; also: potency is read from the fitted curve at half-maximal effect; % is scaled to controls: 0 for no effect and ±100 for the full control effect; nearly all actives have a fitted effect of over 30% in size
Shiga inhibitor: Shiga toxin inhibition | Vero cells, Shiga toxin protein synthesis inhibition reporter | inhibition, % at 38.7 µM | hit rate 9.2% among 290,000 | AID 2315; in the data active = inhibition mostly above about 28%, no sharp cut-off; inactive = mostly below about 43%; also: 0% is about no effect
Cycloheximide cs: affects cycloheximide protein synthesis inhibition readout, counter-screen | max response, % | cell reporter, cycloheximide protein synthesis inhibition counterscreen | hit rate 12% among 300,000; in the data active = max response mostly above about 13%, no sharp cut-off; inactive = mostly below about 14%; also: read at 38.3 µM for the half of the compounds with a filed dose; 0% is about no effect
Lassa entry inh: inhibitors of Lassa virus binding or cell entry; Potency, µM (doses to about 37.9 µM), for the others: top-dose activity change, negative = inhibition, most hits filed as inhibitors; Lassa virus pseudotype entry inhibition, cell reporter; hit rate 1.2% among 300,000; calls by dose curve; tested in HEK293 cells; also: potency is read from the fitted curve at half-maximal effect; % is scaled to controls: 0 for no effect and ±100 for the full control effect; nearly all actives have a fitted effect of over 50% in size
Marburg entry inh: Marburg virus entry inhibition. Marburg virus pseudotyped entry inhibition, cell reporter. Potency, µM (titrated, usually from 37.8 µM), for the others: top-dose activity change, negative = inhibition, usual class: inhibitors. hit rate 1.8% among 300,000. AID 540276; calls by dose curve; tested in HEK293 cells; also: potency is read from the fitted curve at half-maximal effect; % is scaled to controls: 0 for no effect and ±100 for the full control effect
VACV mCherry inh: vaccinia inhibition (mCherry reporter). Vaccinia virus mCherry reporter infection, fluorescence. Potency, µM (doses to about 36.5 µM), inactives show at the highest dose activity change, negative = inhibition, actives largely listed as inhibitors. hit rate 0.63% among 310,000; calls by dose curve; tested in A549 cells; also: potency is read from the fitted curve at half-maximal effect; % is scaled to controls: 0 for no effect and ±100 for the full control effect; nearly all actives have a fitted effect of over 35% in size
Active calls of the source: *; i = inactive; ? = inconclusive; nt = not tested or not shown; [ ] = dose if it differs, or a comment.

SMILES	Vaccinia Venus	Shiga inhibitor	Cycloheximide cs	Lassa entry inh	Marburg entry inh	VACV mCherry inh
COc1cc(=O)n2c(c1C(=O)N(C)Cc1ccsc1)CCN(Cc1c(C)nc3sccn13)CC2	-14%	nt	nt	nt	nt	i
CCOCCCN(C(=O)c1snc(C(N)=O)c1N)C(C(=O)NC1CCCC1)c1ccc(O)c(OC)c1 (stereo unspecified)	-16%	20	-3	?	8%[46.1 µM]	-4%
C(=Cc1c[nH]c2ccccc12)c1nccc2ccccc12	44%	nt	nt	?	?	?
COc1ccc(N(CC(=O)NC(C)c2ccccc2)S(=O)(=O)c2c(C)nn(C)c2C)cc1 (stereo unspecified)	0%	nt	nt	21%[46.1 µM]	?	-6%
CCCN(CCC)C(=O)c1cn(C)c2ccc(S(=O)(=O)N3CCCC3)cc2c1=O	nt	-5	-5	nt	nt	nt
COc1ccc(Br)cc1C(=O)Nc1ccc(Cc2ccncc2)cc1	nt	-7	-5	3%	1%	nt
NC(=S)N/N=C/c1cccc(Br)c1	0.89µM*	-10	-2	7%	6%	?
Cc1ccccc1NS(=O)(=O)c1cc(C(=O)NCc2ccco2)ccc1C	?	18	-1	1.6µM*	-7%	-22%
O=C(CSc1ncc2c(n1)-c1ccccc1N(Cc1ccc(F)cc1)S2(=O)=O)c1ccc(Cl)cc1	-9%	nt	nt	22%[46.1 µM]	nt	-18%
Cc1ccc(NC(=O)Cn2ccc(=O)[nH]c2=O)cc1	-3%	41	30*	0%	18%[46.1 µM]	i
CCC(C)N1CNc2c(c(=O)[nH]c(=S)n2-c2cccc(C)c2)C1 (stereo unspecified)	-19%	-9	8	-16%	24%[46.1 µM]	-10%
CCN1C(=O)c2ccccc2S(=O)c2ccc(C(=O)N3CCOCC3)cc21 (stereo unspecified)	-13%	12	1	-2%	0%[46.1 µM]	-11%
CC(=C/c1ccco1)/C=N/NC(=O)c1ccncc1	1%	22	-3	12%	-3%[14.2 µM]	?
O=C(CCN1CCOCC1)c1ccc2c(c1)OCCO2	-28%	14	1	-15%	4%	nt
CCC(C)(C)C1CCC(NC(=O)N2CCN(c3ccccc3O)CC2)CC1 (stereo unspecified)	-7%	2	8	?	?	-14%
CN(C)C(CNC(=O)c1coc2ccccc2c1=O)c1ccccc1 (stereo unspecified)	-8%	22	14	?	?	?
Cc1ccc(S(=O)(=O)c2cn(C)c3cc(N4CCCC(C)C4)c(F)cc3c2=O)c(C)c1 (stereo unspecified)	-17%	nt	nt	-22%[46.1 µM]	nt	-16%
O=C(NCc1ccccc1)c1cccc(S(=O)(=O)N2CCCCC2)c1	-3%	-5	-2	?	-19%[46.1 µM]	-16%
CC(C)c1nnc(NC(=O)CCC(=O)NCCc2ccccc2)s1	5%	11	1	1%	10%	-8%
COC(=O)c1cc(C(=O)Nc2cc(C)ccn2)cc([N+](=O)[O-])c1	-9%	35*	13	?	?	-3%[1.46 µM]
O=C1N=C(N2CCOCC2)S/C1=C1\C(=O)N(Cc2ccccc2)c2ccccc21	-11%	24	15	4%	?	-14%
COc1cccc(NC(=O)CSc2nc3ccccc3nc2N2CCCC2)c1	1%	57*	37*	nt	nt	i
O=C(NCCO)/C(=C/c1ccc2c(c1)OCO2)NC(=O)c1ccc(Br)cc1	-8%	74*	41*	-5%	-6%[46.1 µM]	-7%
S=C(NCc1ccccn1)Nc1cccc(Cl)c1	-5%	26	13*	1%	0%	-16%
Cc1cccc(NC(=O)c2ccc(-c3ccccc3[N+](=O)[O-])o2)c1	-13%	61*	31*	nt	14%[46.1 µM]	-19%
SMILES	Vaccinia Venus	Shiga inhibitor	Cycloheximide cs	Lassa entry inh	Marburg entry inh	VACV mCherry inh
Cc1ccc(NNC(=O)c2ccno2)c(C)c1	-11%	20	-2	?	8.9µM*	-14%
O=C(Nc1ccc(C(=O)O)cc1)/C(=C\c1ccc2c(c1)OCO2)NC(=O)c1ccc(Br)cc1	-11%	-5	39*	1%	?	i
COc1ccccc1CNC(=O)CN1C(=O)COc2ccc(S(=O)(=O)Nc3ccccc3)cc21	-5%	nt	nt	-16%[46.1 µM]	nt	-10%
O=C(NC(=S)Nc1cccc(CO)c1)c1ccc(-c2ccccc2)cc1	?	64*	25*	?	4%	-21%
CNC(=S)N/N=C/c1cc(C)n(-c2ccc(Cl)c(Cl)c2)c1C	-24%	52	22*	?	?	-3%
CCOc1cc(CNC2CCCC2)cc(Cl)c1OCc1ccc(F)cc1	?	-23	-6	?	5.8µM*	?
CCOc1cc(C2Nc3ccccc3NC3=C2C(=O)CC(C)(C)C3)ccc1O (stereo unspecified)	nt	7	14*	nt	nt	nt
CCN(CC)c1ccc(S(=O)(=O)N2CCOCC2)cc1NC(=O)CN1C(=O)NC2(CCC(C)CC2)C1=O (stereo unspecified)	-6%	nt	nt	-9%	3%	i
CC(C)N=C1NN=C(c2cccs2)CS1	-9%	54*	35*	-16%	-11%[46.1 µM]	1%
C/C(=N\O)c1ccc2[nH]ccc2c1	6%	38	15*	-6%	?	14%
O=C(Nc1cc(F)ccc1F)N1CCC(CN2CCCC2)CC1	-5%	nt	nt	1%[46.1 µM]	nt	-4%
